Screens deposited in PubChem by National Center for Advancing Translational Sciences (NCATS).
Compounds with a hit are over-represented: about 21% of the library has one in this group of screens.
IL-1B inflam inh – blocks inflammasome-driven IL-1 beta release; AID 743279; THP-1 LPS/ATP IL-1B secretion, AlphaLISA, 16 h; active compounds read low; actives 4.7% (n = 360,000); activity change, % at 57.5 µM; in the data active = activity change below about -50%; inconclusive = mostly about -30% to -49%
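Secreted IL-1B measured by AlphaLISA bead assay after 16 h compound exposure of THP-1 cells; compounds (final up to 57.5 uM) added 1 h before LPS (250 ng/mL) and ATP (1.25 mM) stimulation; lower signal means less secretion.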
DT40 TDP1 CPT – DT40-hTDP1 cell growth loss with CPT. Potency, µM (doses to about 46.2 µM), for the others: at the top dose activity change, negative = growth inhibition, actives largely listed as inhibitors. actives 12% (n = 420,000). chicken DT40 Tdp1-/-;hTDP1 cells + 20 nM CPT, ATP luminescence, 48 h. AID 686979; also: potency is read from the fitted curve at half-maximal effect; nearly all actives have a fitted effect of over 55% in size
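Cell growth measured by CellTiter-Glo luminescence after a minimum 48 h, 37 C compound exposure with 20 nM CPT in Tdp1-knockout DT40 cells stably expressing hTDP1, seeded 400/well; qHTS titration format.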
RORg inh – ROR gamma (mouse) transcription inhibition | P51450 | Drosophila S2 Gal4-RORgamma UAS-luciferase reporter, 20 h | actives 5.4% (n = 310,000) | Potency, µM (titrated, usually from 53.6 µM), without a hit: at the highest dose activity change, negative = inhibition, hits mostly inhibitors; also: potency is read from the fitted curve at half-maximal effect; nearly all actives have a fitted effect of over 60% in size
Target sequence (P51450 whole entry, looked up, the tested form may be a part): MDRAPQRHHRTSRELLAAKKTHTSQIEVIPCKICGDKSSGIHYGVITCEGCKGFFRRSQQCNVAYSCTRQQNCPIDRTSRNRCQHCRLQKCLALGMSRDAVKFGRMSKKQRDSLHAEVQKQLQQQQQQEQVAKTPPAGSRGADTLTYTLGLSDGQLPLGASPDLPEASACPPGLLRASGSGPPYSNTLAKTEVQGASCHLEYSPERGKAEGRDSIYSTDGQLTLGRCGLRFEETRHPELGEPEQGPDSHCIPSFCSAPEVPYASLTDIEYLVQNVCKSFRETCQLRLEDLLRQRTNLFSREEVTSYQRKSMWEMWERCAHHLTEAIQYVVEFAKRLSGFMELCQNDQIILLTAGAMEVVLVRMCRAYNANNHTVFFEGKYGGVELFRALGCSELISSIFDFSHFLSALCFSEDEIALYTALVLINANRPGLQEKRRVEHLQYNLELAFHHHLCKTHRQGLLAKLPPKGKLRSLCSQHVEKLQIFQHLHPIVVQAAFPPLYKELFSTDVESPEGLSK
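Luciferase reporter read in Schneider cells carrying Gal4-RORγ (mouse) and UAS-Photinus luciferase; cells given compound 1 h before 700 uM copper sulfate induction, then incubated 20 h at ambient temperature.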
VP16 counter – inhibits Gal4-VP16 luciferase reporter, ROR gamma counter-screen; Drosophila S2 Gal4-VP16 UAS-luciferase, luminescence, 20 h; Potency, µM (doses to about 53.6 µM), for inactives: at the top dose activity, negative = inhibition, most hits filed as inhibitors; actives 3.5% (n = 310,000); AID 2546;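 also: Gal4-VP16 expression switched on by copper sulfate through the metallothionein promoter; potency is read from the fitted curve at half-maximal effect; nearly all actives have a fitted effect of over 50% in size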
ELG1 repair inh – ELG1-dependent DNA repair inhibition | HEK293T ELG1-luciferase reporter, luminescence, 16 h; DNA damage induced by 5-fluorouridine | Potency, µM (titrated, usually from 46.1 µM), inactives show at the highest dose activity change, negative = inhibition, usual class: inhibitors | actives 2.3% (n = 330,000) | AID 504467; also: potency is read from the fitted curve at half-maximal effect; nearly all actives have a fitted effect of over 55% in size
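Cells (2,000 per well) received 5-fluorouridine plus test compound or DMSO and were incubated 16 hr at 37 °C, 5% CO2. Luciferase activity was read by luminescence 30 min after ONE-Glo addition; signal suppression marked inhibition of damage-induced ELG1 function.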
DT40 TDP1 no CPT – qHTS for Inhibitors of human tyrosyl-DNA phosphodiesterase 1 (TDP1): qHTS in cells in absence of CPT | DT40 Tdp1-/- hTDP1 cells, no CPT, ATP luminescence, 48 h | Potency, µM (titrated, usually from 46.2 µM), inactives show at the highest dose activity change, negative = growth inhibition, hits mostly inhibitors | actives 15% (n = 420,000) | AID 686978, 2013; also: potency is read from the fitted curve at half-maximal effect; nearly all actives have a fitted effect of over 55% in size
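Luminescent ATP content (CellTiter-Glo) served as the growth readout. Knockout chicken DT40 cells expressing human TDP1 were exposed to compounds without camptothecin for a minimum 48 hr at 37 °C.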
* hit, by the source's call. Unless noted, calls follow the shape of the dose curve; as a rule, active = well fitted curve in the direction sought with a large enough effect; inconclusive = small, poorly fitted or top-dose-only effect, or another doubt; inactive = no such curve, though single readings can be large; an effect the other way counts as inactive or inconclusive. % is scaled to controls: 0 for no effect and ±100 for the full control effect.

How did C=CC(n1cncn1)C(O)(c1ccccc1)c1ccccc1 (stereo unspecified) do in these assays?
IL-1B inflam inh: 0.1; DT40 TDP1 CPT: -19.3%; ELG1 repair inh: 3.7%; DT40 TDP1 no CPT: -21.1%

What do the screens show for `Cc1ccccc1C(=O)N1CCC1(C)C(=O)NC(C)C` (stereo unspecified)?
IL-1B inflam inh: 0.6; DT40 TDP1 CPT: -24.6%; DT40 TDP1 no CPT: -7.9%

What do the screens show for `Cc1ccc(NC(=O)CN(C)C(=O)c2cccc(Br)c2)cc1`?
IL-1B inflam inh: -0.1; DT40 TDP1 CPT: inconclusive; RORg inh: inconclusive; VP16 counter: -2.9%; ELG1 repair inh: 4.8%; DT40 TDP1 no CPT: inconclusive

What do the screens show for `CCOC(=O)N1CCN(C(=O)C[C@@H]2C[C@@]3(C(=O)OCC)CCC=C3N(CCC3=CCCCC3)C2=O)CC1`?
IL-1B inflam inh: 0.0; DT40 TDP1 CPT: inconclusive; DT40 TDP1 no CPT: inconclusive

How did CCC(CC)C(=O)N(C)c1c(C)nc2c(OCc3ccc(C(F)(F)F)cc3)cccn12 do in these assays?
IL-1B inflam inh: inconclusive; DT40 TDP1 CPT: 23.1µM*; DT40 TDP1 no CPT: 18.4µM*

How did COc1ccc(OC)c(NC(=O)Nc2nnc([C@H]3C[C@H](O)[C@@H](CO)O3)s2)c1 do in these assays?
IL-1B inflam inh: -8.2; DT40 TDP1 CPT: -4.6%; DT40 TDP1 no CPT: -16.6%

Results for CCOC(=O)c1c(NC(=O)C2=C(C)NC(=S)NC2c2ccccc2C(F)(F)F)sc(C)c1C (stereo unspecified) ?
IL-1B inflam inh: -14.4; DT40 TDP1 CPT: inconclusive; RORg inh: inconclusive; VP16 counter: 3.55µM*; ELG1 repair inh: 23.1µM*; DT40 TDP1 no CPT: inconclusive

How did O=C(c1cc([N+](=O)[O-])ccc1Cl)N1c2ccccc2Sc2ccccc21 do in these assays?
IL-1B inflam inh: inconclusive; DT40 TDP1 CPT: inconclusive; RORg inh: 5.8%; VP16 counter: 5.6%; ELG1 repair inh: -8.8%; DT40 TDP1 no CPT: 14.6µM*

How did Cc1ccccc1Cn1c(=O)n(CCc2ccccc2)c(=O)c2sc3ccccc3c21 do in these assays?
DT40 TDP1 CPT: 0.5%; DT40 TDP1 no CPT: -3.9%

How did C=Cn1cc[n+](CC(=O)c2ccc(C)cc2)c1 do in these assays?
IL-1B inflam inh: 40.1; DT40 TDP1 CPT: 16.7%; RORg inh: -17.2%; VP16 counter: 1.4%; ELG1 repair inh: 10.5%; DT40 TDP1 no CPT: -23.6%

What do the screens show for `Cc1ccc(C(=O)NNS(=O)(=O)c2ccc(F)cc2)cc1`?
IL-1B inflam inh: -1.7; DT40 TDP1 CPT: -1.4%; RORg inh: -24.2%; VP16 counter: -1.1%; ELG1 repair inh: inconclusive; DT40 TDP1 no CPT: 2.4%

What do the screens show for `Cc1cccc(NC(=O)NNC(=O)c2cc(-c3ccccc3Cl)nc3ccccc23)c1`?
IL-1B inflam inh: -14.1; DT40 TDP1 CPT: inconclusive; RORg inh: 39.7%; VP16 counter: 1.3%; ELG1 repair inh: -13.8%; DT40 TDP1 no CPT: inconclusive

How did O=C(Cc1c(F)cccc1Cl)Nc1ccc(S(=O)(=O)Nc2nccs2)cc1 do in these assays?
IL-1B inflam inh: -9.6; DT40 TDP1 CPT: -0.5%; RORg inh: -2.1%; VP16 counter: -9.9%; ELG1 repair inh: -0.9%; DT40 TDP1 no CPT: -7.7%

What do the screens show for `CC(OC(=O)CCc1nc2ccccc2c(=O)[nH]1)C(=O)Nc1ncc(Cl)cc1Cl` (stereo unspecified)?
IL-1B inflam inh: -76.7*; DT40 TDP1 CPT: -21.1%; RORg inh: -18.2%; VP16 counter: -1.3%; ELG1 repair inh: -10.0%; DT40 TDP1 no CPT: -4.9%

Results for CCN(Cc1ccc(NC(C)=O)cc1)CC1CCCN(CCc2cccc(OC)c2)C1 (stereo unspecified) ?
IL-1B inflam inh: -10.7; DT40 TDP1 CPT: inconclusive; RORg inh: 2.7%; VP16 counter: -9.3%; ELG1 repair inh: 0.6%; DT40 TDP1 no CPT: 20.6µM*
